How the values were obtained:
Conditions in all cases: Compound Concentration (nM):1000
ROCK2 = tested on: ROCK2
ROS1 = tested on: ROS1
[1] = tested on: RPS6KA4(Kin.Dom.1-N-terminal)
[2] = tested on: RPS6KA4(Kin.Dom.2-C-terminal)
[3] = tested on: RPS6KA5(Kin.Dom.1-N-terminal)
[4] = tested on: RPS6KA5(Kin.Dom.2-C-terminal)
[5] = tested on: T1, RSK1(Kin.Dom.1-N-terminal)
T1 construct: gene RPS6KA1

[6] = tested on: T2, RSK1(Kin.Dom.2-C-terminal)
T2 construct: gene RPS6KA1

[7] = tested on: T3, RSK2(Kin.Dom.1-N-terminal)
T3 construct: gene RPS6KA3

[8] = tested on: T4, RSK2(Kin.Dom.2-C-terminal)
T4 construct: gene RPS6KA3

[9] = tested on: T5, RSK3(Kin.Dom.1-N-terminal)
T5 construct: gene RPS6KA2

[10] = tested on: T6, RSK3(Kin.Dom.2-C-terminal)
T6 construct: gene RPS6KA2

[11] = tested on: T7, RSK4(Kin.Dom.1-N-terminal)
T7 construct: gene RPS6KA6

[12] = tested on: T8, RSK4(Kin.Dom.2-C-terminal)
T8 construct: gene RPS6KA6

S6K1 = tested on: T9, S6K1
T9 construct: gene RPS6KB1

SBK1 = tested on: SBK1
SGK2 = tested on: SGK2
SGK3 = tested on: SGK3
SGK = tested on: T10, SGK
T10 construct: gene SGK1

SIK2 = tested on: SIK2
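Also: KINOMEscan scanMAX binding as percent activity remaining versus control; lower means stronger binding.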

| Compound | Percent Control (ROCK2) [%] | Percent Control (ROS1) [%] | Percent Control [1] [%] | Percent Control [2] [%] | Percent Control [3] [%] | Percent Control [4] [%] | Percent Control [5] [%] | Percent Control [6] [%] | Percent Control [7] [%] | Percent Control [8] [%] | Percent Control [9] [%] | Percent Control [10] [%] | Percent Control [11] [%] | Percent Control [12] [%] | Percent Control (S6K1) [%] | Percent Control (SBK1) [%] | Percent Control (SGK2) [%] | Percent Control (SGK3) [%] | Percent Control (SGK) [%] | Percent Control (SIK2) [%] |
| --- | --- | --- | --- | --- | --- | --- | --- | --- | --- | --- | --- | --- | --- | --- | --- | --- | --- | --- | --- | --- |
| CC1=C(C(=O)Nc2ccc3[nH]ncc3c2)C(c2ccc(Cl)c(Cl)c2)CC(=O)N1 (centres unmarked) [GSK299115A] | 0.1 | 98 | 100 | 82 | 100 | 60 | 100 | 81 | 75 | 89 | 100 | 89 | 69 | 80 | 67 | 73 | 81 | 48 | 72 | 87 |
| Cl.O=S1CCN(Cc2ccc(-c3ccc4ncnc(Nc5ccc(OCc6ccccc6)c(F)c5)c4c3)o2)CC1 [GW576924A] | 94 | 100 | 100 | 100 | 100 | 100 | 100 | 100 | 100 | 100 | 100 | 100 | 97 | 100 | 97 | 100 | 100 | 78 | 100 | 81 |
| CCS(=O)(=O)c1ccc(OC)c(Nc2ncc(-c3cccc(F)c3)o2)c1 [GW621970X] | 100 | 90 | 100 | 94 | 100 | 100 | 100 | 100 | 100 | 83 | 100 | 100 | 100 | 100 | 93 | 100 | 100 | 98 | 100 | 63 |
| COc1cc(/C=N/Nc2ncnc3[nH]ncc23)ccc1O [GW578748X] | 33 | 96 | 100 | 5.5 | 100 | 91 | 100 | 100 | 72 | 93 | 100 | 100 | 45 | 100 | 40 | 16 | 40 | 7.1 | 1.5 | 83 |
| C[C@@H](Oc1cc(-n2cnc3ccc(OC4CCN(C)CC4)cc32)sc1C(N)=O)c1ccccc1Cl [GSK579289A] | 83 | 100 | 100 | 3.2 | 100 | 38 | 71 | 86 | 23 | 98 | 48 | 67 | 19 | 80 | 62 | 62 | 100 | 84 | 90 | 100 |
| COc1ccc2c(-c3ccnc(Nc4cccc(OC(F)(F)F)c4)n3)cnn2n1 [GW810372X] | 100 | 96 | 100 | 100 | 100 | 87 | 100 | 100 | 95 | 90 | 100 | 99 | 99 | 100 | 87 | 100 | 100 | 79 | 100 | 100 |
| O=C1Nc2ccc(C(=O)c3ccco3)cc2C1=Cc1cc(Cl)c(O)c(Cl)c1 [GW406108X] | 45 | 100 | 100 | 49 | 100 | 67 | 78 | 16 | 26 | 85 | 74 | 51 | 53 | 32 | 74 | 100 | 100 | 74 | 83 | 100 |
| CC(C)COC(=O)c1ccc2c(c1)/C(=C/Nc1ccc(S(N)(=O)=O)cc1)C(=O)N2 [GW416981X] | 21 | 100 | 100 | 67 | 100 | 66 | 100 | 100 | 36 | 97 | 100 | 100 | 43 | 100 | 65 | 71 | 79 | 18 | 31 | 94 |
| COc1ccc(COc2ccc(Cc3cnc(N)nc3N)cc2OC)cc1 [GW632580X] | 95 | 82 | 100 | 77 | 97 | 87 | 100 | 100 | 100 | 100 | 79 | 89 | 98 | 93 | 85 | 100 | 95 | 72 | 100 | 93 |
| COc1cc2ncn(-c3cc(O[C@H](C)c4ccccc4Cl)c(C(N)=O)s3)c2cc1OC [GSK237701A] | 83 | 92 | 92 | 68 | 100 | 72 | 96 | 87 | 50 | 77 | 100 | 90 | 45 | 94 | 68 | 83 | 87 | 75 | 90 | 65 |
